# Data reported in PubChem BioAssay AID2284151 (EPA ToxCast).
# Results filed as inconclusive are left out. Active and inactive are the calls of the source. The calls were made as follows: active = hit-call score of the fitted dose curve at least 0.9, where 1 is the maximum; inactive = score below 0.9.
# Molecular target: human Cholecystokinin Receptor CCK2 (CCKB) Agonism, CCKBR (gene 887) (UniProt P32239)
# Experiment: ERF_FR_GPCR_hCCKBR: Eurofins (ERF) G Protein-Coupled Receptor (GPCR) Radioligand Binding LeadHunter Assay for human Cholecystokinin Receptor CCK2 (CCKB) Agonism
# Description: ERF_FR_GPCR_hCCKBR is a biochemical, single-readout assay that uses extracted gene-proteins in a cell-free assay. Measurements were taken 1 hour after chemical dosing in a 96-well plate. See CCK2 (CCKB) Human Cholecystokinin GPCR Binding (Agonist Radioligand) Assay, Cerep.ERF_FR_GPCR_hCCKBR is an assay component calculated from the ERF_FR_GPCR_hCCKBR assay. It is designed to measure radioligand binding using a type of binding reporter as detected by scintillation counting with radiometry technology.Data from the assay component ERF_FR_GPCR_hCCKBR was analyzed at the assay endpoint, ERF_FR_GPCR_hCCKBR, in the positive analysis fitting direction relative to DMSO as the negative control and baseline of activity. Using a type of binding reporter, […] activity can be used to understand changes in binding as they relate to gene CCKBR. To generalize the intended target to other relatable targets, this assay endpoint is annotated to the gpcr intended target family, where the subfamily is cholecystokinin.
# Human cells are incubated for 60 minutes at room temprature with [125I]CCK-8s ligand (0.08 nM) and CCK-8s as control inhibitor.Test Sample Requirements: Minimum for 1) Screen: 60 ul of 10 mM stock -OR- 1 mg (pre-weighed) for 10 uM final testing. 2) Dose Response: 90 ul of 10 mM stock -OR- 1 mg (pre-weighed) for a top concentration at 10 uM.
# human Cholecystokinin Receptor CCK2 (CCKB) Agonism, CCKBR (gene 887), sequence (P32239 whole entry, looked up): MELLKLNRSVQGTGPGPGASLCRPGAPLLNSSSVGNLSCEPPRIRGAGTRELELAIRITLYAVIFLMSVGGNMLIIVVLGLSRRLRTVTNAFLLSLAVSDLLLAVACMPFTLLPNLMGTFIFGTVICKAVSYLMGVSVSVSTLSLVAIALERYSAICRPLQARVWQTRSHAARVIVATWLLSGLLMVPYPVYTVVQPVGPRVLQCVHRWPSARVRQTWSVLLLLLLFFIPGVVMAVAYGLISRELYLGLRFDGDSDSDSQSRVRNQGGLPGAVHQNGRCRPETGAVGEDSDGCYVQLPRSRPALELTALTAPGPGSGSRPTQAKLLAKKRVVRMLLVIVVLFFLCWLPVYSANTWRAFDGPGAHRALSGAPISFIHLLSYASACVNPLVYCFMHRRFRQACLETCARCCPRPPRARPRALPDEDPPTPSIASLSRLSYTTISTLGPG
row,Structure (SMILES),AC50
1,O=C(/C=C/c1ccc(O)cc1)CC(=O)/C=C/c1ccc(O)cc1,3.43 µM (active)
